Data published in PubChem BioAssay (NCI).
Compounds without any hit were thinned out: in the full panel of roughly 79,000, 15% have a hit. Calls of active or inactive are those of the source. Cut-off read from the data, not from the text of the source: active = growth inhibition above about 70%; inactive = the rest.

Assay: NCI Yeast Anticancer Drug Screen. Data for the cln2 rad14 strain (AID 165);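 note: 0% = growth equal to vehicle treated cultures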
Conditions: S. cerevisiae cln2 rad14 strain, active compounds read high
Description: Growth inhibition of yeast strains with defined genetic alterations is measured as a screen for potential anti-cancer activity. Selected strains with alterations in DNA damage repair or cell cycle control were exposed to compounds and growth inhibition was measured relative to vehicle treated controls. The strain used in this assay is cln2 rad14

[1] = at 5.0 µM (retest, dose inferred, filed as 0.5)
[2] = at 50.0 µM (retest, dose inferred, filed as 5.0)

Row | SMILES | growth inhibition [1] | growth inhibition [2] | growth inhibition (at 50.0 µM)
1 | Cc1ccc(C(=O)OCCN2CCOCC2)c([N+](=O)[O-])c1OCc1ccccc1 | 11% (inactive) | 28% (inactive) | 6.7% (inactive)
2 | CC(C)(C)CC(C)(C)NCc1cc(Cl)cc(Cc2cc(Cl)ccc2O)c1O | -4% (inactive) | 94% (active) | 16.8% (inactive)
3 | COC(=O)/C=C1/OC(c2ccccc2)=CC1=O | -2% (inactive) | -2% (inactive) | 70.3% (active)
4 | O=[N+]([O-])c1ccc(NS(=O)(=O)c2ccc(Cl)c(Cl)c2Cl)c([N+](=O)[O-])c1 | 16% (inactive) | 25% (inactive) | 45.1% (inactive)
5 | Cc1ccc([N+](=O)[O-])c2c(NCCCN(C)C)c3ccccc3nc12 | 95% (active) | 99% (active) | 77.3% (active)
6 | CCSC(=O)/C=C1\CN(C(=O)OC(C)(C)C)C1C(=O)OC(C)(C)C (configuration not stated) | -35% (inactive) | 14% (inactive) | 72.9% (active)
7 | O=C(Nc1nc2c(ncn2C2CC(OC(=O)c3ccccc3)C(COC(=O)c3ccccc3)O2)c(=O)[nH]1)c1ccccc1 (configuration not stated) | 6% (inactive) | 18% (inactive) | 66.4% (inactive)
8 | CCOC(=O)C(NC(C)=O)[CH](c1ccccc1)[Sn]([Cl])([c]1ccccc1)[c]1ccccc1 (configuration not stated) | -22% (inactive) | -2% (inactive) | 49.1% (inactive)
9 | Nc1ccccc1CCc1ccccc1 | -1% (inactive) | 78% (active) | 67% (inactive)
10 | COc1ccc(C2C3CCCC(C3=O)C(c3ccc(OC)cc3)N2N=O)cc1 (configuration not stated) | -6% (inactive) | 71% (active) | 88.8% (active)
11 | CCN1/C(=C\c2cc(C)nc(-c3ccccc3)[n+]2C)C=Cc2ccccc21 | 43% (inactive) | 98% (active) | 98.8% (active)
12 | CSCCOC(=O)c1cc(NC(=S)c2ccoc2C)ccc1Cl | 14% (inactive) | 83% (active) | 67% (inactive)
13 | CN(C)c1ccc(/C=C/c2ccnc3ccccc23)c(O)c1 | 3% (inactive) | -3% (inactive) | 34% (inactive)
14 | CCOC(=O)CN1CCC(C(=O)CC2(O)C3(Cl)C4(Cl)C5(Cl)C(Cl)(Cl)C6(Cl)C4(Cl)C2(Cl)C6(Cl)C53Cl)CC1 (configuration not stated) | 58% (inactive) | 98% (active) | 98.5% (active)
